# Inconclusive results are not listed. Calls of active or inactive are those of the source. Calls come from the whole dose curve; as a rule, active = well fitted inhibition curve with a large enough effect; inconclusive = small, poorly fitted or top-dose-only effect; inactive = no such curve, though single readings can be large or run the other way.
# Target: N-terminal Xaa-Pro-Lys N-methyltransferase 1 (Homo sapiens) (UniProt Q9BV86)
# Assay: qHTS Assay for Inhibitors of N-terminal methyltransferase 1 (NTMT1): ThioGlo3 Assay Confirmatory Screen, Round 1.
# Conditions: NTMT1 SAHH-coupled ThioGlo3 fluorescence, 30 min; series mostly up to 56.8 µM; activity change, negative = inhibition: at the top concentration
# Summary of the method: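 Human NTMT1 at 125 nM was preincubated 1 min at room temperature with compounds at various concentrations or 1 uM RCC1-6 control. Substrate mix (100 uM SAM, 10 uM SAHH, 15 uM ThioGlo3) was added, and fluorescence (Ex 340/Em 450 nm) was read at start and after 30 min, normalized to background.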
# Note: nearly all actives have a fitted effect of over 80% in size.
# Potency is the fitted concentration of half-maximal effect.
# Throughout, for activity change, negative = inhibition: 0% is about no effect.
# N-terminal Xaa-Pro-Lys N-methyltransferase 1 (Homo sapiens), sequence (Q9BV86 whole entry, looked up): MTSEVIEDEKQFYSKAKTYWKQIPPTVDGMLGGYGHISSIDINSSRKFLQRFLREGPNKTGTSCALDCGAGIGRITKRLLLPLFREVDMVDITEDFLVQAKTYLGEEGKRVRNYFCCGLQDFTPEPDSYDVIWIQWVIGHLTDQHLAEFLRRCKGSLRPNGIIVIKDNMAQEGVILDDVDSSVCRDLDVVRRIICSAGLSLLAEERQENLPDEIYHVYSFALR
SMILES,Potency,"activity change, negative = inhibition"
Nc1nc(Nc2ccccc2)nc2c1ncn2[C@@H]1O[C@H](CO)C(O)[C@H]1O (stereo partly specified),24.1 µM (active),
CSc1nc(N)c2ncn([C@@H]3O[C@H](COP(=O)(O)OP(=O)(O)O)C(O)[C@H]3O)c2n1 (stereo partly specified),,-17.9% (inactive)
Nc1ccnc2c1ncn2[C@@H]1O[C@H](CO)[C@@H](O)[C@H]1O,2.71 µM (active),
Nc1ncnc2c1[nH]c(=S)n2C1OC(CO)C(O)C1O (stereo unspecified),17.1 µM (active),
CC(C)=CCNc1ncnc2c1ncn2[C@@H]1O[C@H](CO)[C@@H](O)[C@H]1O,13.6 µM (active),
CSc1ncnc2c1ncn2C1OC(CO)C(O)C1O (stereo unspecified),,10.2% (inactive)
CSc1nc(N)c2ncn([C@H]3O[C@H](COP(=O)(O)OP(=O)(O)O)[C@@H](O)[C@@H]3O)c2n1,,-6.87% (inactive)
COc1cc2c(NC3CCN(C(C)C)CC3)nc(N3CCCCC3)nc2cc1OCCCN1CCCC1,30.4 µM (active),
O=C(Nc1ncnc2c1ncn2[C@@H]1O[C@@H]2COP(=O)(O)O[C@H]2[C@H]1O)c1ccccc1,,20.2% (inactive)
COc1cc2c(NC3CCN(C(C)C)CC3)nc(N3CCCN(CC4CCCCC4)CC3)nc2cc1OCCCN1CCCC1,24.1 µM (active),
Nc1ncnc2c1ncn2[C@@H]1O[C@H](CSCC[C@H](N)C(=O)O)[C@@H](O)[C@H]1O,,1830% (inactive)
[N-]=[N+]=Nc1nc2c(N)ncnc2n1C1OC(CO)C(O)C1O (stereo unspecified),21.5 µM (active),
Nc1ncnc2c1ncn2[C@@H]1O[C@H](COP(=O)(O)O)[C@@H](O)[C@@H]1O,,13.1% [at 27.4 µM] (inactive)
Nc1nc(Cl)nc2c1ncn2[C@@H]1O[C@H](COP(=O)(O)OP(=O)(O)OP(=O)(O)O)[C@@H](O)[C@H]1O,,-20.5% (inactive)
CCN(c1cc(C#CCN2CCOCC2)cc(C(=O)NCc2c(C)cc(C)[nH]c2=O)c1C)C1CCC(N(C)CCOC)CC1 (stereo unspecified),,1.3% (inactive)
C=C1OC(CO)(n2cnc3c(N)ncnc32)C(O)C1O (stereo unspecified),,-17.8% (inactive)
COc1cc2c(NC3CCN(C)CC3)nc(N3CCCN(C)CC3)nc2cc1OCCCN(C)C,27.1 µM (active),
CC(C)(COP(=O)(O)OP(=O)(O)OC[C@H]1O[C@@H](n2cnc3c(N)ncnc32)[C@H](O)[C@@H]1OP(=O)(O)O)[C@H](O)C(=O)NCCC(=O)NCCS,,49.5% (inactive)

SMILES,Potency,"activity change, negative = inhibition"
Nc1ncnc2c1nc(N1CCCCC1)n2[C@@H]1O[C@@H]2COP(=O)(O)O[C@H]2[C@H]1O,,-18.6% (inactive)
Nc1ncnc2c1ncn2[C@@H]1O[C@H](COP(=O)(O)OP(=O)(O)CP(=O)(O)O)[C@@H](O)[C@H]1O,,3.29% (inactive)
OCC1OC(n2cnc3c(=S)nc[nH]c32)C(O)C1O (stereo unspecified),13.6 µM (active),
COc1cc2nc(N3CCOCC3)nc(NC3CC3)c2cc1OC,27.1 µM (active),
O=c1[nH]cnc2c1ncn2[C@@H]1O[C@H](CO)[C@@H](O)[C@H]1O,inactive,
CCN1CCN(c2nc(NC3CC3)c3cc(OC)c(OC)cc3n2)CC1,24.1 µM (active),
COc1cc2c(NC3CCN(C)CC3)nc(N3CCCN(C)CC3)nc2cc1OCCCCN(C)C,24.1 µM (active),
Nc1ncnc2c1nc(Cl)n2[C@@H]1O[C@H](CO)[C@@H](O)[C@@H]1O,,6.13% (inactive)
COc1cc2c(NC3CCN(C)CC3)nc(N3CCCCC3)nc2cc1OCCOCCN(C)C,24.1 µM (active),
COc1cc2c(NC3CCN(CC4CCCCC4)CC3)nc(N3CCCCCC3)nc2cc1OCCOCCN(C)C,27.1 µM (active),
Nc1ncnc2c1ncn2[C@@H]1O[C@H](CO)[C@@H](O)[C@H]1O,1.08 µM (active),
Nc1ncnc2c1ncn2[C@@H]1O[C@H](CO)C(O)[C@H]1O (stereo partly specified),1.36 µM (active),
COc1cc2c(NC3CCN(C)CC3)nc(N3CCCN(C)CC3)nc2cc1OCCCCCN,24.1 µM (active),
COc1cc2c(NC3CCN(C(C)C)CC3)nc(N3CCCN(C)CC3)nc2cc1OCCCN(C)C,24.1 µM (active),
Nc1nc(F)nc2c1ncn2[C@@H]1O[C@H](CO)[C@@H](O)[C@@H]1O,inactive,
Nc1ncnc2c1ncn2[C@@H]1O[C@H](COP(=O)(O)O)[C@@H](O)[C@H]1O,,-20.8% (inactive)
COc1cc2c(NC3CCN(C(C)C)CC3)nc(N3CCC(F)(F)CC3)nc2cc1OCCCN1CCCCC1,6.81 µM (active),
COc1cc2nc(N3CCCCC3)nc(NC3CCN(C)CC3)c2cc1OC,27.1 µM (active),

# Source: PubChem BioAssay AID1347142 (National Center for Advancing Translational Sciences (NCATS), 2019)
